# Out of some 5,500 compounds screened, about 2,000 (36%) were called active. Roughly 18% stayed inconclusive and do not appear here. The list shows a part of the results. Unmarked numbers belong to inactive results. No stated cut-off is given here; in the data, active means normalized growth mostly below about 0.91 (no sharp cut-off); inconclusive means no clear call, values can overlap the other calls; inactive means mostly above about 0.92.
# Assay: chemical genetic growth profiling, strain panel (AID 1159580);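 further: tested at 20 µM; growth read once vehicle control cultures reached saturation at 30 °C; 1 = growth at the plate median or of vehicle wells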
# Conditions: growth OD
smiles,measurement,setting,value
CCCCOc1ccc(OCCCN2CCOCC2)cc1,normalized growth,"S. cerevisiae deletion strains, locus YJR075W, strain HOC1, stronger effect = lower value",0.806 (active)
same,normalized growth,"S. cerevisiae deletion strains, locus YKL009W, strain mrt4, stronger effect = lower value",1
same,normalized growth,"S. cerevisiae deletion strains, locus YKL068W, stronger effect = lower value",0.998
same,normalized growth,"S. cerevisiae deletion strains, locus YKL085W, strain MDH1 (second series), stronger effect = lower value",0.997
same,normalized growth,"S. cerevisiae deletion strains, locus YKL085W, strain MDH1, stronger effect = lower value",0.997
same,normalized growth,"S. cerevisiae deletion strains, locus YKL160W, strain elf1, stronger effect = lower value",0.914
same,normalized growth,"S. cerevisiae deletion strains, locus YKL190W, strain CNB1, stronger effect = lower value",0.871 (active)
same,normalized growth,"S. cerevisiae deletion strains, locus YKR001C, strain vps1, stronger effect = lower value",0.572 (active)
same,normalized growth,"S. cerevisiae deletion strains, locus YKR026C, strain gcn3, stronger effect = lower value",0.985
same,normalized growth,"S. cerevisiae deletion strains, locus YKR091W, strain srl3, stronger effect = lower value",0.992
same,normalized growth,"S. cerevisiae deletion strains, locus YLL001W, strain dnm1, stronger effect = lower value",0.944
same,normalized growth,"S. cerevisiae deletion strains, locus YLL026W, stronger effect = lower value",0.98
same,normalized growth,"S. cerevisiae deletion strains, locus YLL041C, strain sdh2, stronger effect = lower value",0.958
same,normalized growth,"S. cerevisiae deletion strains, locus YLR027C, strain aat2, stronger effect = lower value",0.977
same,normalized growth,"S. cerevisiae deletion strains, locus YLR039C, strain RIC1, stronger effect = lower value",1.22
same,normalized growth,"S. cerevisiae deletion strains, locus YLR058C, strain SHM2, stronger effect = lower value",0.908
same,normalized growth,"S. cerevisiae deletion strains, locus YLR102C, strain apc9, stronger effect = lower value",0.989
same,normalized growth,"S. cerevisiae deletion strains, locus YLR113W, strain HOG1, stronger effect = lower value",1.03
same,normalized growth,"S. cerevisiae deletion strains, locus YLR221C, strain rsa3, stronger effect = lower value",0.919
same,normalized growth,"S. cerevisiae deletion strains, locus YLR258W, strain gsy2, stronger effect = lower value",0.946
same,normalized growth,"S. cerevisiae deletion strains, locus YLR262C, strain YPT6 (second series), stronger effect = lower value",0.771 (active)
same,normalized growth,"S. cerevisiae deletion strains, locus YLR262C, strain YPT6, stronger effect = lower value",1.16
same,normalized growth,"S. cerevisiae deletion strains, locus YLR268W, strain sec22, stronger effect = lower value",0.873 (active)
same,normalized growth,"S. cerevisiae deletion strains, locus YLR320W, strain mms22, stronger effect = lower value",0.609 (active)
same,normalized growth,"S. cerevisiae deletion strains, locus YLR330W, strain CHS5, stronger effect = lower value",0.969
same,normalized growth,"S. cerevisiae deletion strains, locus YLR342W, strain FKS1 (second series), stronger effect = lower value",0.87
same,normalized growth,"S. cerevisiae deletion strains, locus YLR342W, strain FKS1, stronger effect = lower value",0.985
same,normalized growth,"S. cerevisiae deletion strains, locus YLR357W, strain rsc2, stronger effect = lower value",1.08
same,normalized growth,"S. cerevisiae deletion strains, locus YLR370C, strain arc18, stronger effect = lower value",0.986
same,normalized growth,"S. cerevisiae deletion strains, locus YLR371W, strain rom2, stronger effect = lower value",0.965
same,normalized growth,"S. cerevisiae deletion strains, locus YLR384C, strain iki3, stronger effect = lower value",0.934
same,normalized growth,"S. cerevisiae deletion strains, locus YLR418C, strain cdc73, stronger effect = lower value",0.736 (active)
same,normalized growth,"S. cerevisiae deletion strains, locus YML016C, strain PPZ1, stronger effect = lower value",0.985
same,normalized growth,"S. cerevisiae deletion strains, locus YML032C, strain rad52, stronger effect = lower value",0.848 (active)
same,normalized growth,"S. cerevisiae deletion strains, locus YML120C, strain ndi1, stronger effect = lower value",1.01
same,normalized growth,"S. cerevisiae deletion strains, locus YML124C, strain tub3, stronger effect = lower value",0.997
same,normalized growth,"S. cerevisiae deletion strains, locus YMR058W, strain fet3, stronger effect = lower value",0.927
same,normalized growth,"S. cerevisiae deletion strains, locus YMR078C, strain ctf18, stronger effect = lower value",0.975
same,normalized growth,"S. cerevisiae deletion strains, locus YMR125W, strain sto1, stronger effect = lower value",0.973
same,normalized growth,"S. cerevisiae deletion strains, locus YMR129W, stronger effect = lower value",1
same,normalized growth,"S. cerevisiae deletion strains, locus YMR205C, strain PFK2, stronger effect = lower value",0.897
same,normalized growth,"S. cerevisiae deletion strains, locus YMR223W, strain ubp8, stronger effect = lower value",0.88 (active)
same,normalized growth,"S. cerevisiae deletion strains, locus YMR231W, strain pep5, stronger effect = lower value",0.967
same,normalized growth,"S. cerevisiae deletion strains, locus YMR263W, strain SAP30, stronger effect = lower value",0.946
same,normalized growth,"S. cerevisiae deletion strains, locus YMR307W, strain GAS1, stronger effect = lower value",1
same,normalized growth,"S. cerevisiae deletion strains, locus YNL067W, strain RPL9B, stronger effect = lower value",0.829 (active)
same,normalized growth,"S. cerevisiae deletion strains, locus YNL071W, strain lat1, stronger effect = lower value",0.663 (active)
same,normalized growth,"S. cerevisiae deletion strains, locus YNL128W, strain TEP1, stronger effect = lower value",0.986
same,normalized growth,"S. cerevisiae deletion strains, locus YNL153C, strain GIM3, stronger effect = lower value",0.903
same,normalized growth,"S. cerevisiae deletion strains, locus YNL183C, strain NPR1, stronger effect = lower value",0.917
same,normalized growth,"S. cerevisiae deletion strains, locus YNL209W, strain ssb2, stronger effect = lower value",0.965
same,normalized growth,"S. cerevisiae deletion strains, locus YNL233W, strain BNI4, stronger effect = lower value",0.767 (active)
same,normalized growth,"S. cerevisiae deletion strains, locus YNL248C, strain rpa49, stronger effect = lower value",0.769 (active)
same,normalized growth,"S. cerevisiae deletion strains, locus YNL250W, strain rad50, stronger effect = lower value",0.963
same,normalized growth,"S. cerevisiae deletion strains, locus YNL271C, strain bni1, stronger effect = lower value",0.966
same,normalized growth,"S. cerevisiae deletion strains, locus YNL298W, strain CLA4, stronger effect = lower value",0.975
same,normalized growth,"S. cerevisiae deletion strains, locus YNL307C, strain MCK1, stronger effect = lower value",0.649 (active)
same,normalized growth,"S. cerevisiae deletion strains, locus YNL322C, strain KRE1 (second series), stronger effect = lower value",1.02
same,normalized growth,"S. cerevisiae deletion strains, locus YNL322C, strain KRE1, stronger effect = lower value",0.977
same,normalized growth,"S. cerevisiae deletion strains, locus YNR049C, strain mso1, stronger effect = lower value",0.978
same,normalized growth,"S. cerevisiae deletion strains, locus YNR052C, strain pop2, stronger effect = lower value",0.83 (active)
same,normalized growth,"S. cerevisiae deletion strains, locus YOL006C, strain TOP1, stronger effect = lower value",0.239 (active)
same,normalized growth,"S. cerevisiae deletion strains, locus YOL012C, strain htz1",1.06
same,normalized growth,"S. cerevisiae deletion strains, locus YOL147C, strain pex11, stronger effect = lower value",0.962
same,normalized growth,"S. cerevisiae deletion strains, locus YOR001W, strain rrp6, stronger effect = lower value",0.8 (active)
same,normalized growth,"S. cerevisiae deletion strains, locus YOR061W, strain CKA2, stronger effect = lower value",0.987
same,normalized growth,"S. cerevisiae deletion strains, locus YOR069W, strain VPS5, stronger effect = lower value",0.995
same,normalized growth,"S. cerevisiae deletion strains, locus YOR070C, strain gyp1, stronger effect = lower value",0.632 (active)
same,normalized growth,"S. cerevisiae deletion strains, locus YOR080W, strain dia2, stronger effect = lower value",0.985
same,normalized growth,"S. cerevisiae deletion strains, locus YOR083W, strain WHI5, stronger effect = lower value",0.931
same,normalized growth,"S. cerevisiae deletion strains, locus YOR106W, strain vam3, stronger effect = lower value",0.875
same,normalized growth,"S. cerevisiae deletion strains, locus YOR136W, strain idh2, stronger effect = lower value",0.962
same,normalized growth,"S. cerevisiae deletion strains, locus YOR144C, strain elg1, stronger effect = lower value",0.994
same,normalized growth,"S. cerevisiae deletion strains, locus YOR184W, strain ser1, stronger effect = lower value",0.742 (active)
same,normalized growth,"S. cerevisiae deletion strains, locus YOR231W, strain MKK1, stronger effect = lower value",0.984
same,normalized growth,"S. cerevisiae deletion strains, locus YOR265W, strain rbl2, stronger effect = lower value",0.967
same,normalized growth,"S. cerevisiae deletion strains, locus YOR270C, strain vph1, stronger effect = lower value",0.41 (active)
same,normalized growth,"S. cerevisiae deletion strains, locus YOR290C, strain snf2, stronger effect = lower value",0.917
same,normalized growth,"S. cerevisiae deletion strains, locus YOR316C, strain cot1, stronger effect = lower value",0.99
same,normalized growth,"S. cerevisiae deletion strains, locus YPL051W, strain arl3, stronger effect = lower value",0.873 (active)
same,normalized growth,"S. cerevisiae deletion strains, locus YPL055C, strain LGE1, stronger effect = lower value",0.857
same,normalized growth,"S. cerevisiae deletion strains, locus YPL078C, strain atp4, stronger effect = lower value",0.941
same,normalized growth,"S. cerevisiae deletion strains, locus YPL106C, strain sse1, stronger effect = lower value",1.09
same,normalized growth,"S. cerevisiae deletion strains, locus YPL240C, strain hsp82, stronger effect = lower value",0.982
same,normalized growth,"S. cerevisiae deletion strains, locus YPL241C, strain CIN2, stronger effect = lower value",0.992
same,normalized growth,"S. cerevisiae deletion strains, locus YPL256C, strain CLN2, stronger effect = lower value",1.02
same,normalized growth,"S. cerevisiae deletion strains, locus YPR119W, strain clb2, stronger effect = lower value",1.01
same,normalized growth,"S. cerevisiae deletion strains, locus YPR141C, strain kar3, stronger effect = lower value",0.984
same,normalized growth,"S. cerevisiae deletion strains, locus YPR163C, strain tif3, stronger effect = lower value",0.765 (active)
same,normalized growth,"S. cerevisiae deletion strains, locus YPR167C, strain met16, stronger effect = lower value",0.977
same,normalized growth,"S. cerevisiae deletion strains, strain wtn01, stronger effect = lower value",0.856 (active)
same,normalized growth,"S. cerevisiae strains, strain wild type, stronger effect = lower value",0.895 (active)

# From PubChem BioAssay AID1159580 (chemical genetic matrix, 2015)
